# Shown are actives, neighbours in structure and some others; about 22% of the full set was active somewhere.
# Pf growth 48h – P. falciparum growth inhibition at 48 hours (one generation). P. falciparum luciferase growth in erythrocytes, 48 h. Potency, µM (doses to about 28.7 µM), without a hit: at the top dose activity change, negative = inhibition, usual class: inhibitors. 5.9% of 310,000 active. AID 504832; note: potency is the fitted concentration of half-maximal effect; % is set by controls: 0 for no effect and ±100 for the full control effect
#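 Compounds are pin-transferred into medium, infected erythrocytes (2% hematocrit, 0.1% parasitemia final) are added, and plates sit one parasite generation at 37 C in 5% CO2. Detection reagent is then added and luminescence measured.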
# Shiga toxin inh – inhibitors of Shiga toxin in Vero cells. 9.2% of 290,000 active. Vero cells, Shiga toxin protein synthesis inhibition reporter. inhibition, % at 38.7 µM; in the data active = inhibition mostly above about 28%, no sharp cut-off; inactive = mostly below about 43%; note: 0% is about no effect
# Cycloheximide cs – counter-screen for Shiga toxin inhibitors: cycloheximide protein synthesis inhibition; max response, %; 12% of 300,000 active; AID 2314; cell reporter, cycloheximide protein synthesis inhibition counterscreen; in the data active = max response mostly above about 13%, no sharp cut-off; inactive = mostly below about 14%; note: read at 38.3 µM for the half of the compounds with a filed dose; 0% is about no effect
# Pf growth 96h – inhibits malaria parasite growth, 96 h. 6.9% of 320,000 active. P. falciparum luciferase reporter growth, 96 h. Potency, µM (top dose mostly 28.7 µM), without a hit: top-dose activity change, negative = inhibition, usual class: inhibitors; note: potency is the fitted concentration of half-maximal effect; % is set by controls: 0 for no effect and ±100 for the full control effect
#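 P. falciparum expressing integrated firefly luciferase grown in erythrocytes (2% hematocrit, 0.05% parasitemia final) with compounds for 96 hours at 37 C, 5% CO2. Growth inhibition read as loss of luminescence after adding luciferase detection reagent.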
# LmPK inh – LmPK (Leishmania mexicana) enzyme inhibition; 0.37% of 290,000 active; purified LmPK, Kinase-Glo ATP luminescence, 1 h; Potency, µM (top dose mostly 57.5 µM), for inactives: at the highest dose activity change, negative = inhibition, most hits filed as inhibitors; Q27686; AID 1721; note: potency is the fitted concentration of half-maximal effect; % is set by controls: 0 for no effect and ±100 for the full control effect
# Target sequence (Q27686 whole entry, looked up): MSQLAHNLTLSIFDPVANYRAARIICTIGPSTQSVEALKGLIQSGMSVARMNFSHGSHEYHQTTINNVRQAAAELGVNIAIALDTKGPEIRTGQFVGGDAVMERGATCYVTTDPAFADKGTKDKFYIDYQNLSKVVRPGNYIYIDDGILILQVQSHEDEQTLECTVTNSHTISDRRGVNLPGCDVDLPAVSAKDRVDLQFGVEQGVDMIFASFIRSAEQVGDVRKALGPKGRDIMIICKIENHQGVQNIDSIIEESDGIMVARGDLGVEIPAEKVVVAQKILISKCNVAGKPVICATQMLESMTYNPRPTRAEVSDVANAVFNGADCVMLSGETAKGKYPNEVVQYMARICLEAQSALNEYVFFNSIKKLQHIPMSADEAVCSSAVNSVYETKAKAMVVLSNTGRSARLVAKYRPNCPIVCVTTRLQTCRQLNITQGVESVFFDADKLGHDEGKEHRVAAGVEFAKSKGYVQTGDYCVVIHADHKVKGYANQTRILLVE
#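 qHTS format; LmPK 0.1 nM; substrates PEP 0.5 mM and ADP 0.1 mM. One-hour room-temperature incubation, then coupled luciferase luminescence; 0.5 nM enzyme wells mark activation.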
# * = called active by the depositor; i = inactive; ? = inconclusive; · = no result given; + = active, no number; [ ] = remark or other dose. Unless noted, calls come from the whole dose curve; as a rule, active = well fitted inhibition curve with a large enough effect; inconclusive = small, poorly fitted or top-dose-only effect, or another doubt; inactive = no such curve, though single readings can be large or run the other way.
SMILES,Pf growth 48h,Shiga toxin inh,Cycloheximide cs,Pf growth 96h,LmPK inh
COc1cc(SC)ccc1C(=O)NC(C)C,2.0%,23.0,4.1,3.5%,-0.8%
COC(=O)C1=C(CCc2ccccc2)NC(=O)NC1c1ccc(Br)cc1 (configuration not stated),14.5%,-0.5,-1.9,13.1µM*,4.6%
Cc1ccc2nc(NC(=O)c3ccc(OCC4CCCO4)cc3)sc2c1 (configuration not stated),-51.7%,92.5*,46.1*,?,0.0%
O=C(CC1S/C(=N/N=C2CCCCCC2)NC1=O)Nc1ccc(Br)cc1F (configuration not stated),5.2%,-28.6,6.6,-4.3%,-9.9%
Cc1cc(/C=N/NC(N)=S)c(C)n1-c1ccc(Cl)c(Cl)c1,13.1µM*,-46.9,-1.3,11.7µM*,2.9%
COc1ccc(CN(C)S(=O)(=O)c2c(C)noc2C)cc1OC,0.0%,·,·,8.5%,·
O=C(COC(=O)c1cccc([N+](=O)[O-])c1)NCc1ccc2c(c1)OCO2,9.9%,-11.2,-5.3,-21.1%,-1.3%
CCOC(=O)CC1C(=O)NCCN1C(=O)c1sc2ccccc2c1Cl (configuration not stated),-2.3%,20.2,0.7,?,1.3%
CN1CCN(C(=O)c2ccc3nc(-c4ccccc4)c(-c4ccccc4)nc3c2)CC1,37.6%[5.75 µM],-16.0,-0.8,4.7%,0.5%
CC(C)NCc1nnc(-c2ccc(Cl)cc2)o1,18.9%,32.2,19.5*,11.9%,-0.3%
COCc1nc(-c2ccc(-c3ccc(OC)cc3)nc2OC)no1,11.4%,+,46.7*,?,-0.3%
O=C(CSc1nc2ccccc2o1)N1N=C(c2cccs2)CC1c1ccc(F)cc1 (configuration not stated),25.3%,-3.7,8.2,15.3%,0.4%
COC(=O)CCCC1=CC2=CC(=O)C(C)(OC(=O)c3cccs3)C(=O)C2=CN1Cc1ccc2c(c1)OCO2 (configuration not stated),13.1µM*,-6.0,-2.7,?,-2.4%[11.5 µM]
CN1CCCN(S(=O)(=O)c2cccc(Cl)c2Cl)CC1,-14.9%,-12.0,-0.5,3.7%,4.3%
O=C(OCC(=O)N1CCN(C(=O)c2ccco2)CC1)c1cccc(S(=O)(=O)N2CCc3ccccc32)c1,-4.2%,8.8,10.8,-28.4%,1.3%
CC1CCCN(c2nc3nonc3nc2N2CCCC(C)C2)C1 (configuration not stated),10.4µM*,-3.3,-1.8,-8.3%,7.2%
O=C(/C=C/c1ccco1)N1CCN(c2ncccn2)CC1,77.3%,91.9*,18.9*,14.5%,-4.4%
CCOc1ccccc1NS(=O)(=O)c1cn(C)c(=O)n(C)c1=O,13.6%,-14.1,-0.9,41.9%,3.4%
Cc1cccc2cc(CN(Cc3cccnc3)C(=O)c3cccs3)c3nnnn3c12,5.1%,-21.0,1.1,4.3%,-4.5%
CCN(CC)S(=O)(=O)c1ccc2c(c1)c(=O)c(C(=O)NCc1ccc3c(c1)OCO3)cn2C,-9.5%,-18.0,-3.6,-5.2%,-1.8%
Cc1ccc(-c2nnn(CC(=O)N(CC3CCCO3)C(C(=O)NC(C)(C)C)c3ccc(F)cc3)n2)o1 (configuration not stated),10.4µM*,-1.8,-2.0,11.7µM*,2.9%
C[C@@]12CCC=C[C@H]1[C@H](c1ccc3ccccc3c1)N(Cc1ccccc1)C2=O,?,-9.4,-2.2,9.28µM*,-0.4%
Cc1cc(N2C(=O)C(=O)/C(=C(/O)c3ccc(F)cc3)C2c2ccc(Cl)cc2)no1 (configuration not stated),13.1µM*,-10.8,1.3,59.0%,3.3%
Clc1c(-c2nnc3n2CCC3)sc2ccccc12,?,49.7,15.3*,?,0.5%
O=C(CNc1cccc(S(=O)(=O)N2CCOCC2)c1)N1CCc2ccccc21,-18.0%,45.1*,10.2*,-11.0%,2.5%
SMILES,Pf growth 48h,Shiga toxin inh,Cycloheximide cs,Pf growth 96h,LmPK inh
Cc1c(C(=O)N2CCOCC2)sc(NC(=O)CCl)c1C#N,2.08µM*,-3.7,-3.2,-22.5%,-0.5%
Cc1ccc(C)c(NC(=O)CN(C)C(=O)CSC(C)C(=O)Nc2cc(C)on2)c1 (configuration not stated),65.3%,-9.9,1.4,40.3%,-2.8%
COc1ccc(-c2nnc(SCc3nnc(-c4ccccc4)o3)n2-c2ccccc2)cc1,22.1%,8.1,11.1,-22.1%,-0.9%
C=CCN(CC(O)c1cccc([N+](=O)[O-])c1)C(C)CCc1ccccc1 (configuration not stated),1.47µM*,11.8,8.6,?,2.4%
Cc1csc(NC(=O)CSc2nccn2C)n1,77.0%,30.2,28.6*,-2.8%,0.1%
C=CCN(c1cccc(C(F)(F)F)c1)S(=O)(=O)c1cccc(C(=O)OCC(=O)NC)c1,?,-0.8,-4.3,11.7µM*,2.4%
CCCCCOC(=O)NCC(O)c1ccccc1 (configuration not stated),167.2%,85.9*,67.8*,411.3%,-0.1%
CCOC(=O)N1CCN(C2CCCN(C(=O)c3cccc(N(C)C)c3)C2)CC1 (configuration not stated),0.6%,9.4,6.7,?,-5.8%
Cc1cc(OCC(=O)NNC(=S)NC(=O)c2ccc(Br)o2)ccc1Cl,4.9%,-3.0,-2.8,?,-10.7%
c1cc2c(cc1C1=NNC(=NC3CC3)SC1)OCCO2,-57.1%,-19.7,-7.6,-44.0%,11.2µM*
O=C(Nc1cccc(Br)c1)c1cc2ccccc2o1,311.3%,105.6*,91.8*,i,?
CN(CC(=O)Nc1cccc(F)c1)C(=O)CSc1ccccc1F,?,1.3,0.9,17.0%,0.1%
Brc1ccc(-c2noc(COc3ccc4ccccc4c3)n2)o1,·,10.1,9.1,?,14.8%
CN(C)c1ccc(C(=S)NC2CCCCC2)cc1,85.2%,69.2*,24.5*,1.5%,3.8%
Cc1onc(-c2ccccc2Cl)c1-c1nc(-c2ccncc2)no1,·,6.2,-2.7,11.7µM*,-3.2%
CCC1CCCCN1Cc1nc2c(c(=O)n(C)c(=O)n2C)n1Cc1ccccc1 (configuration not stated),?,15.6,-4.7,7.38µM*,3.0%
Cc1cc(C)n2nc(SCC3COc4ccccc4O3)nc2n1 (configuration not stated),12.7%,88.7*,51.3*,107.8%,-3.1%
COC(C[C@@H](O)C[C@@H](O)COCc1ccccc1)OC,55.1%,-7.8,-3.8,42.3%,0.4%
O=C(CN1C(=O)NC(c2ccccc2)(c2ccccc2)C1=O)N1CCN(c2ccc(F)cc2)CC1,11.7µM*,·,·,?,·
C=C1C(C(=O)Nc2ccccc2)C1C(=O)Nc1ccccc1 (configuration not stated),-0.5%,-7.5,-1.0,-1.4%,2.5%
COC(=O)CN1C(=O)N/C(=C/c2ccc(C)o2)C1=O,-1.5%,3.8,-1.9,10.4µM*,13.8%
O=C(Cc1cccc(C(F)(F)F)c1)NCC(c1ccco1)N1CCCCC1 (configuration not stated),?,6.6,-1.1,?,-1.8%
